# From the supplement of paper PMC10127200
# Counter-ions that a name gives are not always drawn.
# How the values were obtained:
# Test in all cases: Euclidean distance of Cell Painting phenotypic profile (signed KS, 77 features) to DMSO centroid (dimensionless distance); 5 or 10 uM (library dependent); higher = stronger phenotypic change vs DMSO (phenoactivity)
# Conditions in all cases: 48 h
# 786-O = tested on: 786-O
# In short: (§1)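 Stained cells were imaged confocally at 20X with 9 fields per well, after 48 h of exposure to library compounds at 10 or 5 uM (set by library; 0.1% DMSO final). The cells were five cancer lines and a healthy fibroblast line. From the images, Harmony extracted 77 features, each expressed as a signed Kolmogorov-Smirnov statistic relative to same-plate vehicle wells. Phenoactivity is measured as Euclidean distance to the median vehicle profile, using plate-position-corrected, correlation-weighted profiles averaged across replicates at the top dose.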
# A549 = tested on: A549
# In short: as §1
# DU145 = tested on: DU145
# In short: as §1
# FB = tested on: FB
# In short: as §1
# HEPG2 = tested on: HEPG2
# In short: as §1
# OVCAR4 = tested on: OVCAR4
# In short: as §1
SMILES,Euclidean distance (786-O),Euclidean distance (A549),Euclidean distance (DU145),Euclidean distance (FB),Euclidean distance (HEPG2),Euclidean distance (OVCAR4)
CN(C)c1cccc(-c2c3c(=O)n(-c4ccccc4Cl)[nH]c3cc(=O)n2C)c1,1.01,1.99,1.08,0.844,0.852,1.39
COc1ccc(C[C@H](N)C(=O)N[C@H]2[C@@H](O)[C@H](n3cnc4c(N(C)C)ncnc43)O[C@@H]2CO)cc1 [Puromycin 2HCl],6.42,3.8,4.87,6.23,4.76,6
O=C(c1ccc(Nc2nccc(-c3cc4ccccc4s3)n2)cc1)N1CCC(N2CCCC2)CC1 [IKK-16 (IKK Inhibitor VII)],3.91,4.2,3.04,4.35,4.29,4.4
COC1=CC(c2cc3ccccc3[nH]2)=N/C1=C\c1[nH]c(C)cc1C [Obatoclax Mesylate (GX15-070)],4.8,4.59,2.78,4.82,3.8,3.71
Cn1c(=O)c2[nH]c(Br)nc2n(C)c1=O [Pamabrom],0.794,0.799,1.56,1.18,0.337,0.81
CN1C(=O)[C@@H](NC(=O)c2n[nH]c(Cc3ccccc3)n2)COc2ccccc21,0.778,1.15,1.8,1.02,0.727,1.12
CC(=O)OCC(=O)NCCCOc1cccc(CN2CCCCC2)c1 [Roxatidine Acetate HCl],1.32,0.853,0.769,0.72,0.711,0.763
O=C(O)[C@@H]1CCCN1 [L-Proline],1.26,0.98,1.37,1,0.823,0.766
Cc1ncc([N+](=O)[O-])n1C [Dimetridazole],1.08,0.82,1.15,0.783,0.672,0.957
CC1=C(C(=O)Nc2cc3cn[nH]c3cc2F)C(c2ccc(C(F)(F)F)cc2)CC(=O)N1 (stereo not given),2.35,1.68,2.39,2.35,0.954,2.51
Clc1ccc(Nc2nnc(Cc3ccncc3)c3ccccc23)cc1 [Vatalanib (PTK787) 2HCl],1.01,1.05,1.47,1.53,1.42,1.29
CC(C)CN(C[C@@H](OP(=O)(O)O)[C@H](Cc1ccccc1)NC(=O)O[C@H]1CCOC1)S(=O)(=O)c1ccc(N)cc1 [Fosamprenavir calcium salt],1.44,0.901,1.21,0.737,0.527,1.41
CC/C=C\C/C=C\C/C=C\C/C=C\C/C=C\C/C=C\CCC(=O)O [Docosahexaenoic Acid],1.08,0.581,0.837,1.06,0.766,1.1
CC(=O)O[C@]1(C(C)=O)CC[C@H]2[C@@H]3C=C(Cl)C4=CC(=O)CC[C@]4(C)[C@H]3CC[C@@]21C [Chlormadinone acetate],1.27,1.1,1.72,1.26,0.98,0.962
CCCCC[C@H](O)/C=C/[C@H]1[C@H](O)CC(=O)[C@@H]1CCCCCCC(=O)O [Alprostadil],1.36,0.929,0.936,1.16,0.927,1.2
CC(=O)NO [Acetohydroxamic acid],1.37,1.28,0.954,1.17,0.648,0.776
CN1CC2c3ccccc3Oc3ccc(Cl)cc3C2C1 (stereo not given) [Asenapine],1.1,0.811,0.805,1.19,1.03,0.94
O=C(O)CCCN1CCC(O[C@@H](c2ccc(Cl)cc2)c2ccccn2)CC1 [Bepotastine],0.883,0.582,0.573,0.639,0.595,0.955
Nc1ccc(S(=O)(=O)Nc2ncccn2)cc1 [Sulfadiazine],1.39,0.735,1.5,1.03,2.25,1.43
CCCCOCCOCCOCc1cc2c(cc1CCC)OCO2 [Piperonyl butoxide],0.659,1.99,0.875,0.892,1.06,1.04
Cc1cc(OCCCS(C)(=O)=O)cc(C)c1-c1cccc(COc2ccc3c(c2)OC[C@H]3CC(=O)O)c1,1.05,1.02,1.26,2.38,1,1.88
COc1cc2nc(N(C)CCCNC(=O)C3CCCO3)nc(N)c2cc1OC (stereo not given) [Alfuzosin HCl],0.985,0.664,0.632,0.744,0.675,0.907
N[C@@H](Cc1cc(I)c(Oc2cc(I)c(O)c(I)c2)c(I)c1)C(=O)O [L-Thyroxine],1.38,1.12,1.19,0.961,0.718,1.45

SMILES,Euclidean distance (786-O),Euclidean distance (A549),Euclidean distance (DU145),Euclidean distance (FB),Euclidean distance (HEPG2),Euclidean distance (OVCAR4)
CC[C@H]1OC(=O)[C@H](C)[C@@H](O[C@H]2C[C@@](C)(OC)[C@@H](O)[C@H](C)O2)[C@H](C)[C@@H](O[C@@H]2O[C@H](C)C[C@H](N(C)C)[C@H]2O)[C@](C)(O)C[C@@H](C)C(=O)[C@H](C)[C@H]2OC(=O)O[C@@]21C [Erythromycin Cyclocarbonate],1.11,1.33,0.736,0.984,1.01,0.912
CC1(C)[C@@H](O[C@H]2O[C@H](C(=O)O)[C@@H](O)[C@H](O)[C@H]2O[C@@H]2O[C@H](C(=O)O)[C@@H](O)[C@H](O)[C@H]2O)CC[C@]2(C)[C@H]3C(=O)C=C4[C@@H]5C[C@@](C)(C(=O)O)CC[C@]5(C)CC[C@@]4(C)[C@]3(C)CC[C@@H]12 [Diammonium Glycyrrhizinate],1.05,1.68,1.1,0.929,0.457,1.73
CN1CCC(=C2c3ccccc3CCn3c(C=O)cnc32)CC1 [Alcaftadine],1.07,0.581,1.26,1.66,0.597,1.22
COc1ccc2c(O[C@@H]3C[C@H]4C(=O)N[C@]5(C(=O)NS(=O)(=O)C6CC6)C[C@H]5/C=C\CCCCN(C)C(=O)[C@@H]4C3)cc(-c3nc(C(C)C)cs3)nc2c1C [Simeprevir],1.38,2.3,1.29,0.939,0.799,1.23
COc1ccc(-c2ccc3c(N4CCOC[C@@H]4C)nc(N4CCOC[C@@H]4C)nc3n2)cc1CO,4,3.49,2.25,5.02,2.55,3.73
Cc1c(-c2ccc(O)cc2)n(Cc2ccc(OCCN3CCCCCC3)cc2)c2ccc(O)cc12 [Bazedoxifene Acetate],4.76,4.78,3.21,4.56,4.37,3.76
COC(=O)N(C)c1c(N)nc(-c2nn(Cc3ccccc3F)c3ncccc23)nc1N [Riociguat (BAY 63-2521)],1.1,0.74,0.825,1.34,0.598,0.876
c1ccc2[nH]c(-c3cscn3)nc2c1 [Thiabendazole],1.16,0.753,1.31,1.1,1.93,0.914
Clc1ccc2c(N3CCN(CCCN4CCN(c5ccnc6cc(Cl)ccc56)CC4)CC3)ccnc2c1 [Piperaquine phosphate],1.59,1.33,1.11,1.45,0.952,1.25
O=C(OC(C(F)(F)F)C(F)(F)F)N1CCN(Cc2ccc(C(F)(F)F)cc2N2CCCC2)CC1,1.62,1.13,0.875,1.46,1.27,1.66
C/C1=C2N=C(/C=C3N=C(/C(C)=C4\[N-]C(C(CC(N)=O)C4(C)CCC(=O)NCC(C)OP(=O)([O-])OC4C(CO)OC(n5cnc6cc(C)c(C)cc65)C4O)C4(C)N=C1C(CCC(N)=O)C4(C)CC(N)=O)C(CCC(N)=O)C\3(C)C)C(CCC(N)=O)C/2(C)CC(N)=O.[CH3-].[Co+3] (stereo not given) [Methylcobalamin],0.89,0.91,1.12,0.99,1.02,0.959
COc1ccc(-c2coc3cc(O)cc(O)c3c2=O)cc1 [Biochanin A],0.496,0.937,0.839,0.805,1.1,0.958
CC(=O)N1CCN(CCOc2ccc(C3CCN(C4=Nn5c(nnc5C(F)(F)F)CC4)CC3)cc2)CC1,1.54,0.992,1.22,1.76,2.06,2.66
COc1cc(OC2CCN(C)CC2)ccc1Nc1ncc2c(n1)n(C1CCCC1)c(=O)n2C,1.53,2.28,1.39,2.84,1.78,1.83
CN1CCN(c2ccc3nc(-c4c(N)c5c(F)cccc5[nH]c4=O)[nH]c3c2)CC1 [Dovitinib (TKI-258) Dilactic Acid],2.81,3.4,2.01,4.28,0.932,1.96
CN1CCN(S(=O)(=O)c2ccc(-c3cnc(N)c(C(=O)Nc4cccnc4)n3)cc2)CC1,3.21,3.47,1.43,1.66,1.34,3.18
Cc1c(C(N)=O)cc([N+](=O)[O-])cc1[N+](=O)[O-] [Dinitolmide],0.913,1.4,0.756,0.814,0.831,1.38
Cc1c(-c2ccc(-c3ccccc3F)cc2)nc2ccc(F)cc2c1C(=O)O [Brequinar],1.61,1.46,0.974,0.698,1.44,1.45
Cn1c(=O)c2c(ncn2CCO)n(C)c1=O [Etofylline],1.39,0.749,1.18,1.08,0.452,1.26
C[C@H]1[C@H](C)CC[C@]2(C(=O)O[C@@H]3O[C@H](CO[C@@H]4O[C@H](CO)[C@@H](O[C@@H]5O[C@@H](C)[C@H](O)[C@@H](O)[C@H]5O)[C@H](O)[C@H]4O)[C@@H](O)[C@H](O)[C@H]3O)CC[C@]3(C)C(=CC[C@@H]4[C@@]5(C)C[C@@H](O)[C@H](O)[C@@](C)(CO)[C@@H]5[C@H](O)C[C@]43C)[C@H]12 [Madecassoside],0.76,0.636,0.932,1.03,0.483,1.28
CC1(C)S[C@@H]2[C@H](NC(=O)COc3ccccc3)C(=O)N2[C@H]1C(=O)O [Penicillin V potassium salt],1.25,1.22,1.35,0.767,0.481,1.67
CCCCCCCCN=c1ccn(CCCCCCCCCCn2ccc(=NCCCCCCCC)cc2)cc1 [Octenidine Dihydrochloride],6.46,4.73,6.38,6.45,4.62,6.71
